# Bioassay records deposited in PubChem BioAssay by National Center for Advancing Translational Sciences (NCATS).
# TDP1 cell CPT – qHTS for Inhibitors of human tyrosyl-DNA phosphodiesterase 1 (TDP1): qHTS in cells in presence of CPT | Potency, µM (doses to about 46.2 µM), inactives show at the highest dose activity change, negative = growth inhibition, usual class: inhibitors | hit rate 12% among 420,000 | chicken DT40 Tdp1-/-;hTDP1 cells + 20 nM CPT, ATP luminescence, 48 h; further: potency means the concentration at half of the fitted maximal effect; nearly all actives have a fitted effect of over 55% in size
#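 Cell growth measured by CellTiter-Glo luminescence after a minimum 48 h, 37 C compound exposure with 20 nM CPT in Tdp1-knockout DT40 cells stably expressing hTDP1, seeded 400/well; qHTS titration format.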
# RORgamma inh – qHTS for inhibitors of ROR gamma transcriptional activity; Nuclear receptor ROR-gamma (Mus musculus), P51450; Drosophila S2 Gal4-RORgamma UAS-luciferase reporter, 20 h; Potency, µM (top dose mostly 53.6 µM), for inactives: at the top dose activity change, negative = inhibition, most hits filed as inhibitors; hit rate 5.4% among 310,000; AID 2551, 2010; further: potency means the concentration at half of the fitted maximal effect; nearly all actives have a fitted effect of over 60% in size
# Target sequence (P51450 whole entry, looked up, the tested form may be a part): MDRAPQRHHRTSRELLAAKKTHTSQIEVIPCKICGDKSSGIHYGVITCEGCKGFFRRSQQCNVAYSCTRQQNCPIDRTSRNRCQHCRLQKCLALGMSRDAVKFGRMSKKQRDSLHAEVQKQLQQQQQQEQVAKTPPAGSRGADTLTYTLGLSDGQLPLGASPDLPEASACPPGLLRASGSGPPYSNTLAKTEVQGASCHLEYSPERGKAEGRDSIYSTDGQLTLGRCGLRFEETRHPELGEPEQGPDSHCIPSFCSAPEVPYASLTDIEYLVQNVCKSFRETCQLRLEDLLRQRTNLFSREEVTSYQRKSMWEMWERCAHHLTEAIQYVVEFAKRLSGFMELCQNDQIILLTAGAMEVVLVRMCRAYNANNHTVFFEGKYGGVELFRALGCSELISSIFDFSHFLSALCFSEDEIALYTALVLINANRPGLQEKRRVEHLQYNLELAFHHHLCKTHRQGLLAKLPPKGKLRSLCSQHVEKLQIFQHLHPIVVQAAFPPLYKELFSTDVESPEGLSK
#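 Luciferase reporter read in Schneider cells carrying Gal4-RORγ (mouse) and UAS-Photinus luciferase; cells given compound 1 h before 700 uM copper sulfate induction, then incubated 20 h at ambient temperature.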
# IL1B secr inh – qHTS for Inhibitors of Inflammasome Signaling: IL-1-beta AlphaLISA Primary Screen; THP-1 LPS/ATP IL-1B secretion, AlphaLISA, 16 h; active compounds read low; activity change, % at 57.5 µM; hit rate 4.7% among 360,000; in the data active means activity change below about -50%; inconclusive means mostly about -30% to -49%
#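 THP-1 cells pretreated 1 hr with compounds (up to 57.5 uM final), then stimulated with LPS (250 ng/mL final) plus ATP (1.25 mM final); secreted IL-1B measured by AlphaLISA after 16 hr, decreased signal indicating inhibition.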
# ELG1 repair inh – qHTS screen for small molecules that inhibit ELG1-dependent DNA repair in human embryonic kidney (HEK293T) cells expressing luciferase-tagged ELG1. HEK293T ELG1-luciferase reporter, luminescence, 16 h; DNA damage induced by 5-fluorouridine. Potency, µM (highest dose often 46.1 µM), without a hit: at the top dose activity change, negative = inhibition, usual class: inhibitors. hit rate 2.3% among 330,000; further: potency means the concentration at half of the fitted maximal effect; nearly all actives have a fitted effect of over 55% in size
#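 Luminescence from the luciferase reporter, measured 30 min after ONE-Glo reagent at room temperature, was the read-out. Beforehand, 2,000 cells per well were exposed for 16 hr at 37 °C to 5-fluorouridine together with compound or vehicle.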
# Gal4-VP16 FLuc – VP16 counterscreen qHTS for inhibitors of ROR gamma transcriptional activity | Drosophila S2 Gal4-VP16 UAS-luciferase, luminescence, 20 h | Potency, µM (highest dose often 53.6 µM), inactives show top-dose activity, negative = inhibition, hits mostly inhibitors | hit rate 3.5% among 310,000 | AID 2546, 2010;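 further: Gal4-VP16 expression switched on by copper sulfate through the metallothionein promoter; potency means the concentration at half of the fitted maximal effect; nearly all actives have a fitted effect of over 50% in size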
# TDP1 cell noCPT – qHTS for Inhibitors of human tyrosyl-DNA phosphodiesterase 1 (TDP1): qHTS in cells in absence of CPT. DT40 Tdp1-/- hTDP1 cells, no CPT, ATP luminescence, 48 h. Potency, µM (top dose mostly 46.2 µM), for inactives: at the highest dose activity change, negative = growth inhibition, most hits filed as inhibitors. hit rate 15% among 420,000. AID 686978, 2013; further: potency means the concentration at half of the fitted maximal effect; nearly all actives have a fitted effect of over 55% in size
#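 No-CPT arm: Tdp1-/-;hTDP1 DT40 cells (400/well) plus compounds, incubated ≥48 hr at 37 °C. Readout CellTiter-Glo luminescence.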
# * hit, by the source's call; ? = inconclusive; . = no result shown; [ ] = dose if it differs, or a comment. Most compounds without a hit are left out; they make up all but 21% or so of the library. Unless noted, the call rests on the fitted dose curve; in most records, active means well fitted curve in the direction sought with a large enough effect; inconclusive means small, poorly fitted or top-dose-only effect, or another doubt; inactive means no such curve, though single readings can be large; an effect the other way counts as inactive or inconclusive. On the % scale 0 is the no-effect control and ±100 the full control effect.
SMILES,TDP1 cell CPT,RORgamma inh,IL1B secr inh,ELG1 repair inh,Gal4-VP16 FLuc,TDP1 cell noCPT
CCOC(=O)c1c(C)c(-c2ccccc2)n(CC(=O)Nc2cccc(F)c2)c1C,5%,.,.,.,.,?
CSc1ccccc1C(=O)Nc1nc2ccccc2[nH]1,2%,5µM*,3,?,?,0%
N#C/C(=C1/SC[C@@H](c2ccc(Cl)cc2Cl)S1)n1ccnc1,4.7µM*,.,.,.,.,6µM*
CCOC(=O)CCN1C(=O)[C@H]2[C@H]3[C@H](O)[C@H](O)C/C(=N/O[C@@H]4O[C@@H](COC(C)=O)[C@@H](OC(C)=O)[C@@H](OC(C)=O)[C@H]4OC(C)=O)[C@H]3CC[C@@H]2C1=O,.,-2%[10 µM],.,.,-7%[10 µM],.
CCCn1c(-c2ccc(F)cc2)nc2c(NCC(C)(C)CN(C)C)nc(C)nc21,.,-22%,.,.,-3%,.
Cc1ccc(Cn2c(CNS(=O)(=O)c3ccc(F)c(Cl)c3)nc3cccnc32)cc1,-15%,.,.,.,.,-37%
CCC(C)(C)NC(=O)C(c1cccnc1)N(C(=O)c1csnn1)c1ccccc1 (stereo not drawn),0%,-9%,-15,?,-25%,8%
CC1(C(=O)O)CCCN(C(=O)c2cc3ccccc3s2)C1 (stereo not drawn),2%,.,19,.,.,5%
COc1ccc(-c2cn3c(C)c(C(=O)Nc4cccc(C)n4)sc3n2)cc1,?,7.1µM*,34,?,11µM*,23µM*
COc1cc(-c2nc(SCC(=O)Nc3ccc(C)cc3)c(-c3ccc(F)cc3)[nH]2)cc(OC)c1OC,?,.,.,.,.,15µM*
CC1CCCCN1c1cc(C#N)c(C#N)cc1[N+](=O)[O-] (stereo not drawn),18µM*,0%,-6,3%,-11%,-24%
CCOc1ccc(NC(=O)c2cnn3c2NC(c2cccc(OC)c2)=CC3c2ccccc2)cc1 (stereo not drawn),21µM*,.,.,.,.,21µM*
CCC(C)(C)NC(=O)C1CCN(S(=O)(=O)c2ccc3c(c2)CCCN3C(C)=O)CC1,3%,.,.,.,.,0%
Cc1nn(-c2ccccc2)c(N)c1C(c1ccc(C(C)C)cc1)c1c(C)nn(-c2ccccc2)c1N,7%,22%[10 µM],?,8.2µM*,-5%,?
COc1ccc(-c2nc(-c3ccccc3)oc2Nc2ccccc2C)cc1,.,0%,.,.,1%,.
c1ccc2c(-c3csc(-c4ccncc4)n3)c[nH]c2c1,18µM*,-24%,-15,?,?,15µM*
CC(C)(C)OC(=O)C[C@H]1C/C=C\C[C@@H](CC(=O)N[C@@H](CO)Cc2ccccc2)C(=O)NC[C@H](c2ccccc2)OC1=O,?,.,11,?,.,?
CCOC(=O)c1c(NC(=O)CSC2=NN3CCCC(=O)N=C3S2)sc2c1CCCCC2,21µM*,?,0,?,1%,?
COc1ccc(NC(=O)Nc2ccccc2SC)cc1,?,2%,-15,?,10%,-26%
Cc1ccc(Cn2cc(/C=N/NC(=O)Cc3nnc(NC(=O)c4ccc(C)cc4)s3)c3ccccc32)cc1,12µM*,-2%,-17,-1%,26%,6.5µM*
CCOc1ccccc1CNC(=O)C1CCN(c2nn3c(=O)cc(C)nc3s2)CC1,?,9%,-21,6%,-2%,-24%
CCOC(=O)C1=C(C)N(C)C(=S)NC1c1cccc(Cl)c1Cl (stereo not drawn),-11%,4µM*,9,?,?,12%
